Screening data (PubChem)
The sample as a whole holds a higher share of hits than the screen did.
CD40 NFkB inh: CD40 pathway inhibition in BL2 cells; BL2 NF-kB luciferase reporter, CD40L-induced, 4 h; inhibition, % at 10 µM; AID 1053188; actives 0.94% (n = 83,000);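 active = mean inhibition of at least 50% with a set share of replicates also reaching that level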;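 note: 0% = neutral control wells and 100% = IKK inhibitor VII at 50 µM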
Numbers without * were called inactive; + = active, no number; [ ] = dose if it differs, or a comment.

SMILES	CD40 NFkB inh
C[C@@H]1CN([C@@H](C)CO)C(=O)Cc2cc(NS(=O)(=O)c3ccc(F)cc3)ccc2O[C@@H]1CN(C)Cc1ccc(C(F)(F)F)cc1	47*
CC(C)C#Cc1ccc([C@@H]2[C@@H](C#N)N(C(=O)c3ccccn3)[C@@H]2CO)cc1	-11[25 µM]
C[C@@H]1CN([C@H](C)CO)C(=O)c2c(c3ccccc3n2C)-c2ccccc2CO[C@@H]1CN(C)S(=O)(=O)c1ccccc1	8
Oc1ccc2ccccc2c1CNc1cnc2ccccc2c1	54*
CC(C)c1ccc(S(=O)(=O)N(C)C2(C)CCS(=O)(=O)C2)cc1 (stereo not drawn)	-11
O=C(CN1C(=O)c2ccccc2S1(=O)=O)Nc1ncccn1	7
COc1cccc(NC(=O)N(C)C[C@H]2OCc3ccccc3-c3ccccc3C(=O)N([C@H](C)CO)C[C@H]2C)c1	-18[25 µM]
COc1ccccc1-c1ccc([C@H]2[C@@H](CO)N(C(=O)NC(C)C)[C@H]2C#N)cc1	-39
COc1ccc(-c2cccc(NC(=O)c3ccco3)c2)nn1	-10
O=C1N[C@@H](c2ccccc2)COCc2cn(nn2)CC[C@@H]1Cc1ccccc1	4
COc1cccc(-c2ccc3c(c2)[C@@H]2[C@@H](CCN2C(=O)c2ccccn2)[C@@H](CO)N3)c1	-57[25 µM]
O=C1CCSc2ccc(Cl)cc2N1Cc1ccccc1	1
CC(C)NC(=O)N1[C@H](C#N)[C@@H](c2ccc(C#CC3CCCCC3)cc2)[C@@H]1CO	-3
COc1cn(-c2ccccc2)nc1C(=O)Nc1ccccc1	-76
CC(=O)N1[C@H](C(=O)NCC2CC2)[C@@H](CO)[C@@H]2Cn3c(ccc(-c4cccc(F)c4)c3=O)[C@@H]21	6[25 µM]
C[C@H](NC(=O)C[C@H]1CC[C@H]2[C@H](COc3ccc(NC(=O)C4CCOCC4)cc3C(=O)N2C)O1)c1ccccc1	-1[25 µM]
COc1ccc(OC)c2c(=S)c3ccccc3[nH]c12	+[25 µM]
CCC(=O)N1C[C@@H](O)COC[C@@H]2O[C@H](CC(=O)NCc3ccc(Oc4ccccc4)cc3)CC[C@H]21	3[25 µM]
C[C@@H]1CN([C@@H](C)CO)C(=O)c2c(c3ccccc3n2C)-c2ccccc2CO[C@@H]1CN(C)Cc1ccc(C(=O)O)cc1	-11
CCN(CC(=O)Nc1ccc(NC(C)=O)cc1)C(=O)C1CCCN(C(=O)c2ccc(Cl)cc2)C1 (stereo not drawn)	28*
C[C@@H]1CN([C@@H](C)CO)C(=O)Cc2cc(NC(=O)Nc3ccc(C(F)(F)F)cc3)ccc2O[C@H]1CN(C)Cc1ccc2c(c1)OCO2	5
Cc1ccc(OCCn2cnc3c(N)ncnc32)cc1	84*
C[C@H]1CN([C@@H](C)CO)C(=O)c2c(c3ccccc3n2C)-c2ccccc2CO[C@@H]1CN(C)Cc1cccc(C(F)(F)F)c1	61*[25 µM]
C[C@H](NC(=O)C[C@@H]1CC[C@@H]2[C@H](COC[C@@H](O)CN2Cc2ccc(C(F)(F)F)cc2)O1)c1ccccc1	17[25 µM]
Fc1ccccc1-c1ccc(C2[C@H]3CNC[C@@H]2N3CC2CC2)cc1 (stereo partly drawn)	-3[25 µM]
SMILES	CD40 NFkB inh
COc1ccc(NC(=O)Nc2cccc3c2O[C@H](CN(C)Cc2ccc(C(=O)O)cc2)[C@H](C)CN([C@H](C)CO)C3=O)cc1	-10[25 µM]
CCC(=O)N1C[C@@H](C)[C@@H](OC)CN(C)C(=O)c2ccc(NC(=O)CC(F)(F)F)cc2OC[C@H]1C	-15[25 µM]
Cc1noc(C)c1S(=O)(=O)N(C)C[C@@H]1OCc2cnnn2CCCC(=O)N([C@@H](C)CO)C[C@@H]1C	3[25 µM]
C/C(=N\OCC(=O)Nc1nc2ccccc2s1)c1ccccc1	13
O=C(NCCN1C(=O)S/C(=C\c2ccc(Cl)c([N+](=O)[O-])c2)C1=O)C1=COCCO1	45
OC[C@@H](O)[C@@H](O[C@H]1O[C@H](CO)[C@@H](O)[C@H](O)[C@H]1O)[C@H](O)[C@@H](O)CO	28
C[C@H](NC(=O)C[C@@H]1C=C[C@H](NC(=O)c2cccnc2)[C@H](CO)O1)c1ccccc1	-1[25 µM]
Cc1ccc(S(=O)(=O)N2[C@@H]3CNC[C@H]2C3c2ccc(/C=C/c3ccccc3)cc2)cc1 (stereo partly drawn)	-15[25 µM]
N#C[C@H]1N[C@@H](CO)[C@@H]1c1ccc(C#Cc2ccccc2F)cc1	+[25 µM]
Cc1ccsc1C(=O)OCC(=O)c1cc(C)n(C)c1C	62*
N#C[C@@H]1[C@@H](c2ccc(C#Cc3cccc(F)c3)cc2)[C@@H](CO)N1C(=O)C1CC1	3
CCCOC(=O)c1ccc(O)c(OC)c1	15
C[C@@H]1CN([C@H](C)CO)C(=O)c2c(c3ccccc3n2C)-c2ccccc2CO[C@@H]1CN(C)S(=O)(=O)c1ccc([N+](=O)[O-])cc1	22[25 µM]
O=C(CCN1CCCCC1)N[C@@H]1CC[C@@H](CCn2cc(-c3cccc(F)c3)nn2)O[C@@H]1CO	11[25 µM]
Cc1cc(C(N)=O)c2ccccc2n1	5
CCOC(=O)C1CCN(c2ccc(-c3cccs3)nn2)CC1	57*
C[C@H]1CN([C@@H](C)CO)C(=O)c2c(c3ccccc3n2C)-c2ccccc2CO[C@@H]1CN(C)Cc1ccc(Cl)c(Cl)c1	7[25 µM]
O=S(=O)(c1ccc(F)cc1)N1C[C@@H]2N[C@H](C1)C2c1ccc(-c2ccc(F)cc2)cc1 (stereo partly drawn)	-1
Cc1cc(NCCN2CCOCC2)n2c(nc3ccccc32)c1C#N	3
C[C@@H]1CN([C@@H](C)CO)C(=O)c2cccc(NC(=O)Nc3ccc(F)cc3)c2O[C@H]1CN(C)S(=O)(=O)c1ccc(Cl)cc1	-9[25 µM]
CC1CCN(S(=O)(=O)c2ccc3c(c2)oc(=O)n3C)CC1	8
O=C(NNC(=O)c1ccccc1O)c1ccc(Cl)c(S(=O)(=O)N2CCCCC2)c1	0
CCOC(=O)c1c(SCCN2CCCCC2)n(-c2ccccc2)c(=S)n(-c2ccccc2)c1=O	95*
CC(=O)NCc1ccc(S(=O)(=O)N2CCN(S(=O)(=O)c3ccc4ccccc4c3)CC2)cc1	3
CCCn1c(C)cc(C(=O)CN2C(=O)c3ccccc3S2(=O)=O)c1C	53*
SMILES	CD40 NFkB inh
C/C=C/c1ccc(C2[C@@H]3CN(C(=O)Nc4ccccc4OC)C[C@H]2N3)cc1 (stereo partly drawn)	7
CCOc1ccccc1C=NN1CCCCCC1	7
O=C(COC(=O)c1cccs1)c1ccc2c(c1)OCCO2	113*
Cn1cc(C(=O)c2ccccc2)cc1-c1nc2ccccc2n1C	-2
O=C(Nc1ccc(F)cc1)N1CCC(c2nc3c(nnn3Cc3cccc(Cl)c3)c(=O)[nH]2)CC1	69*
C[C@@H]1CN(C)C(=O)Cc2cc(NS(C)(=O)=O)ccc2O[C@H]1CN(C)C	1
CN(C[C@@H]1[C@@H](c2ccccc2)[C@H](CO)N1Cc1ccccn1)S(C)(=O)=O	6[25 µM]
C[C@@H]1CN([C@@H](C)CO)C(=O)Cc2cc(NC(=O)Cc3cn(C)c4ccccc34)ccc2O[C@@H]1CN(C)C(=O)Nc1ccccc1	-3
CCN1C(=O)c2ccccc2Sc2ccc(C(=O)NCCCN3CCCCC3)cc21	7
N#C[C@@H]1N[C@H](CO)[C@@H]1c1ccc(C#CC2CCCC2)cc1	-10
COc1ccccc1C(=O)Nc1ccc2c(c1)C(=O)N(C)[C@H]1CC[C@H](CC(=O)Nc3cccc(C(C)C)c3)O[C@@H]1CO2	57*[25 µM]
CN(C)c1ccc2c(c1)[C@@H]1C[C@H](CC(=O)N3CCc4ccccc4C3)O[C@@H](CO)[C@@H]1O2	-13[25 µM]
O=C(Nc1cccc(S(=O)(=O)N2CCOCC2)c1)c1cnccn1	9
Cc1ccccc1-c1ncc(CN2CCC(CO)(CCCc3ccccc3)CC2)cn1	15
Cc1cc(C=O)c(C)c2c1[nH]c1ccccc12	10
Cc1cc(N2CCN(C)CC2)ccc1NC(=O)c1ccc(-c2ccc(Cl)cc2)o1	64*
CN(C)S(=O)(=O)N1CCC(Oc2cccc(C(=O)N3CCCCCCC3)c2)CC1	10
CC(=O)NCCc1ccc(C(=O)COC(=O)c2cccn2C)cc1	39
Cc1noc(C)c1NC(=O)N[C@H]1C=C[C@H](CC(=O)Nc2ccc(-c3ccccc3)cc2)O[C@@H]1CO	-9[25 µM]
COc1ccc(NC(=O)Nc2ccc3c(c2)C(=O)N([C@H](C)CO)C[C@@H](C)[C@H](CN(C)Cc2ccc(C(F)(F)F)cc2)OCCCC[C@H](C)O3)cc1	1
Nc1ccc(S(N)(=O)=O)cc1N	-45
Cn1nc(-c2ccccn2)nc2c(=O)n(C)c(=O)nc1-2	101*
NC1=CC(=O)C(=O)c2ccccc21	-12
